# Data reported in the supplement of paper PMC10849652.
# Of roughly 8,800 targets only a part is listed; those with a hit were picked by preference. About 0.5% of all pairs of compound and target were hits.
# Compound: CC1=C(SC2=C1C(=N[C@H](C3=NN=C(N32)C)CC(=O)N)C4=CC=C(C=C4)Cl)C
# Experiment: log2 fold change, soluble protein after heating vs DMSO (PISA); higher = thermal stabilisation; K562 lysate, 10 uM; active = over 0.2 and 3.5 SD of the protein, either way, in both replicates (recomputed)
# How it was run: (§1)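 Log-two fold change in thermal stability relative to solvent controls is reported from duplicates. For each sample, crude K562 extract from dounce-homogenised pellets in PBS pH 7.4 with 1 mM MgCl2, at 1 mg/mL protein, was treated with 10 μM compound for 30 min. Aliquots heated for 3 min across 48°C-58°C were pooled, brought to 0.5% NP-40 at 4°C and cleared at 21,000xg for 90 min. The supernatant was quantified by TMTpro 16plex LC-MS/MS with channel sums equalised.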
# UniProt Q14C86, sequence (Q14C86 whole entry, looked up): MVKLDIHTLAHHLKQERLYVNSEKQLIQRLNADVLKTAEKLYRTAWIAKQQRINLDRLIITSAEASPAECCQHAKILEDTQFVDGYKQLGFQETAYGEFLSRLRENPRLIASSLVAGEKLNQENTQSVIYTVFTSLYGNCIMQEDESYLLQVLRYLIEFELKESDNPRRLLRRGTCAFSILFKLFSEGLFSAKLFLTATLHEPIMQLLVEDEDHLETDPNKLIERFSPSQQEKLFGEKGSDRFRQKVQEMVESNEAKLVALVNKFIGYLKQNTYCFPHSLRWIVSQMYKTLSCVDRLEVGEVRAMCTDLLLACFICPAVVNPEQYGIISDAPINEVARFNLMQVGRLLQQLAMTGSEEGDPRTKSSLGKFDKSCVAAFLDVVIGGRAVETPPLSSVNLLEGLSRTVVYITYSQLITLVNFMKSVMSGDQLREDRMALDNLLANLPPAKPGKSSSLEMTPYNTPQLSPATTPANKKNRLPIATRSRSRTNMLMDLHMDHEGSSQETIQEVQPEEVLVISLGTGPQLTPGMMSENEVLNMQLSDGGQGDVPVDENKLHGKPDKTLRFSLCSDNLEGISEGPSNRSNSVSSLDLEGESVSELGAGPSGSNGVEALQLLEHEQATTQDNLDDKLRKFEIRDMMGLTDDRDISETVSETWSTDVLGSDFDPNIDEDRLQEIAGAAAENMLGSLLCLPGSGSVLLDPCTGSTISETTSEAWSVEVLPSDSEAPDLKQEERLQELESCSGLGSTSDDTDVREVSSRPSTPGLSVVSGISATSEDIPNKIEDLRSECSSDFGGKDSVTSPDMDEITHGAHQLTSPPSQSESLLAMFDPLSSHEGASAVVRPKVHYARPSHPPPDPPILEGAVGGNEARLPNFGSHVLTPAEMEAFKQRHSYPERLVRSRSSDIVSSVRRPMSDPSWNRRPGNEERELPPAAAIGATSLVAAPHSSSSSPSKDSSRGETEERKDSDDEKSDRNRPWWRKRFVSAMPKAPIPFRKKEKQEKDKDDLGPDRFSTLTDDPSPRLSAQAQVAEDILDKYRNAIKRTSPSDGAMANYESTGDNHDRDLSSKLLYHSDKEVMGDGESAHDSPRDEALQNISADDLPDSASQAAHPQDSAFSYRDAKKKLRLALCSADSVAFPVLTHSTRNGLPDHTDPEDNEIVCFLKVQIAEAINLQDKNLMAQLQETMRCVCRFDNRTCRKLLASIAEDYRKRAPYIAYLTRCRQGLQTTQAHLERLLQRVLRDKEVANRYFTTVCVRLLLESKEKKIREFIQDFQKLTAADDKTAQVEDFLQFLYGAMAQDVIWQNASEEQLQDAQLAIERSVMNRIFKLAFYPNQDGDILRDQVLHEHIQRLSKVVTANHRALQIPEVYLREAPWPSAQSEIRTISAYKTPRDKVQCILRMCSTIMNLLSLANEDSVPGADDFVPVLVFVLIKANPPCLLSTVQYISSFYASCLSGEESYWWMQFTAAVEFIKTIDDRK
# UniProt Q8TB52, sequence (Q8TB52 whole entry, looked up): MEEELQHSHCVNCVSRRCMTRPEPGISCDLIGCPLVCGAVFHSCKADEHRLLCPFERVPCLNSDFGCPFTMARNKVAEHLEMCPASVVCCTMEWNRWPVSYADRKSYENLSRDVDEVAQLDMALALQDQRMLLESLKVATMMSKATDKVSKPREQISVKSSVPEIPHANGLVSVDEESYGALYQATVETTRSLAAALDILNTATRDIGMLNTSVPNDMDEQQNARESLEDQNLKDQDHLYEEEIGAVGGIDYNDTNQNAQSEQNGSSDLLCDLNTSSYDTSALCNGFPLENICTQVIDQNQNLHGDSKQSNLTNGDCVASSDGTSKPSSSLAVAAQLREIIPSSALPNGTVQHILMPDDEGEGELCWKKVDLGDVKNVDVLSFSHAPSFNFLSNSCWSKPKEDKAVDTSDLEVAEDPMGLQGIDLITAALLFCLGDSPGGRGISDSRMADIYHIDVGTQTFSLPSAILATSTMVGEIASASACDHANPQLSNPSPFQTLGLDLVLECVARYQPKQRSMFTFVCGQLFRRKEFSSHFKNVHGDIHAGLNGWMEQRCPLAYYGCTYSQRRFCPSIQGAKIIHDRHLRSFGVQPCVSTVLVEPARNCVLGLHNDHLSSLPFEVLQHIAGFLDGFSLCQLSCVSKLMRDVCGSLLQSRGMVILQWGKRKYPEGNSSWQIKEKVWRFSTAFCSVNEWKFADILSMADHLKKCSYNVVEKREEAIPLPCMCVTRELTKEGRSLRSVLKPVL
# UniProt Q9UI10, sequence (Q9UI10 whole entry, looked up): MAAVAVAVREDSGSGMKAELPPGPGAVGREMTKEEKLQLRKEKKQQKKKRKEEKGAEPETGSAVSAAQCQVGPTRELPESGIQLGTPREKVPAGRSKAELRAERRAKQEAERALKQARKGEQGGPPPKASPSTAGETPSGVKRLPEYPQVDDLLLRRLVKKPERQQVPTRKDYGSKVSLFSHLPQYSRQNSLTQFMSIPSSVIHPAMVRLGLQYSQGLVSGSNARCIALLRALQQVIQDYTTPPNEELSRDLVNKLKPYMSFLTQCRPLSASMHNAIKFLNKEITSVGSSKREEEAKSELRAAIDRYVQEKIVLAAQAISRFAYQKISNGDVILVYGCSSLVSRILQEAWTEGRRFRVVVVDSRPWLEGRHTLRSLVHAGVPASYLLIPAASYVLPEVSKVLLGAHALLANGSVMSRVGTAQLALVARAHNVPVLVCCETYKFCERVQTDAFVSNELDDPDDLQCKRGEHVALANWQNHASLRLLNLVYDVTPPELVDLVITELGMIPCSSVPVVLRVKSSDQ
# UniProt Q5VTE0, sequence (Q5VTE0 whole entry, looked up): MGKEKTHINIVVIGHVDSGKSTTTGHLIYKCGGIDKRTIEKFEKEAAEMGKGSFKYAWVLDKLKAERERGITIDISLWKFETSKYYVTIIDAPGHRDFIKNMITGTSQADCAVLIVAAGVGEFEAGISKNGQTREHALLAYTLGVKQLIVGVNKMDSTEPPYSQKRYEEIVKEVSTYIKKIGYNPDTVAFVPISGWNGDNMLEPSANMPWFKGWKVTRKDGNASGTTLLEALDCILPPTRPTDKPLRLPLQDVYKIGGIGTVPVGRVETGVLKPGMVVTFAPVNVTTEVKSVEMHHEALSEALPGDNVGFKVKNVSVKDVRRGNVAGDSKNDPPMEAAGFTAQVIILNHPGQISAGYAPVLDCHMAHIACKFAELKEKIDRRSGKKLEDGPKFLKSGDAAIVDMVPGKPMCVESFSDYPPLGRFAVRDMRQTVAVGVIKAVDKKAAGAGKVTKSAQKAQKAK
# UniProt Q9BQS8, sequence (Q9BQS8 whole entry, looked up): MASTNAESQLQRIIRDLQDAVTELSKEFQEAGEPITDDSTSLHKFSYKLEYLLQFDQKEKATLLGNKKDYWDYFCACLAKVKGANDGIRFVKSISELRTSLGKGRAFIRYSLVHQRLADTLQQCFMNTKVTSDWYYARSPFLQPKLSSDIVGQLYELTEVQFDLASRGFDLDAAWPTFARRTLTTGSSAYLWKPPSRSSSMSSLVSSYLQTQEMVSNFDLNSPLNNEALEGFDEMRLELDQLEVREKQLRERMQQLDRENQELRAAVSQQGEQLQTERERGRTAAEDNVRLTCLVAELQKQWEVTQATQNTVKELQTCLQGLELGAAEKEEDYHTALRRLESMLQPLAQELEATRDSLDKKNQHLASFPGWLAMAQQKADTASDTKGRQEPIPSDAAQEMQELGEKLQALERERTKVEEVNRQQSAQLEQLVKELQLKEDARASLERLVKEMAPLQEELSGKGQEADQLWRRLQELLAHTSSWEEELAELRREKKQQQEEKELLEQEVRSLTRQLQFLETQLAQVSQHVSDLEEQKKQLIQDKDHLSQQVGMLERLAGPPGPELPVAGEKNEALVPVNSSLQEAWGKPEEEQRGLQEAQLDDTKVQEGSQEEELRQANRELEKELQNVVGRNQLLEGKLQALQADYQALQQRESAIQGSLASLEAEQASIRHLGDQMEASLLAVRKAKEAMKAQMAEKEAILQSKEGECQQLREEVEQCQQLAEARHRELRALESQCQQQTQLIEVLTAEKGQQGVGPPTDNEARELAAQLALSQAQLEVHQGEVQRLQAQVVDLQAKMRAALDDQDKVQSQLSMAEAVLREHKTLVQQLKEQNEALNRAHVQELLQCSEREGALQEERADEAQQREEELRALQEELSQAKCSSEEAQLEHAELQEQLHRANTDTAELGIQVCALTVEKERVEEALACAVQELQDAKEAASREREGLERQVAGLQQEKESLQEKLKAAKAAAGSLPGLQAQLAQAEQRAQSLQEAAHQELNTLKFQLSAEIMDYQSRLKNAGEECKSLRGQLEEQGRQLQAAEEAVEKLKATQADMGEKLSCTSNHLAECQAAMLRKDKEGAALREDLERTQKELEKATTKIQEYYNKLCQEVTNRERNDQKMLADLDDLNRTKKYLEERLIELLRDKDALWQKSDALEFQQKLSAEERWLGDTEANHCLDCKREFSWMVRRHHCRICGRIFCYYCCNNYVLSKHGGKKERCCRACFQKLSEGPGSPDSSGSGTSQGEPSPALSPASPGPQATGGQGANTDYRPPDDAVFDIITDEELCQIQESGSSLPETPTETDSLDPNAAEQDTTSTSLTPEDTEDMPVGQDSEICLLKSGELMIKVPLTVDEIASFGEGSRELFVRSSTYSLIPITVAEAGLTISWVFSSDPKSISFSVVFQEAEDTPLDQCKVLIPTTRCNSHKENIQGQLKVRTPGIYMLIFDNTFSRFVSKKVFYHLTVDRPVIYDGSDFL
# UniProt P54852, sequence (P54852 whole entry, looked up): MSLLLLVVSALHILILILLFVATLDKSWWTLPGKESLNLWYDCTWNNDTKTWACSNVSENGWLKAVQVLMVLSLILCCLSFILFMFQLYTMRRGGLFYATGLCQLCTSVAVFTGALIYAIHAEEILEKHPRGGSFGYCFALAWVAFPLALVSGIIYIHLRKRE
# UniProt P23919, sequence (P23919 whole entry, looked up): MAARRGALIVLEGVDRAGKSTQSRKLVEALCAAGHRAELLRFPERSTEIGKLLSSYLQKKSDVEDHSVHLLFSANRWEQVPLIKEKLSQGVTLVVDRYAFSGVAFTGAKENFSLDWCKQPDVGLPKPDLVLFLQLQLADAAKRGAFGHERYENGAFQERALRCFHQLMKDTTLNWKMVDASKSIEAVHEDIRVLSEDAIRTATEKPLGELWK
row,Target,log2 fold change
1,ESPL1 (UniProt Q14674),0.129 (inactive)
2,FCHO1 (UniProt O14526),0.066 (inactive)
3,GALNT2 (UniProt Q10471),-0.009 (inactive)
4,EPN2 (UniProt O95208),-0.017 (inactive)
5,DUS3L (UniProt Q96G46),-0.001 (inactive)
6,EIF2B4 (UniProt Q9UI10),0.079 (inactive)
7,FAM120B (UniProt Q96EK7),0.059 (inactive)
8,FTL (UniProt P02792),0.127 (inactive)
9,"EEF1A1, A0A087WVQ9",0.093 (inactive)
10,GAPVD1 isoform 6 (UniProt Q14C86),0.002 (inactive)
11,ENSA isoform 3 (UniProt O43768),-0.027 (inactive)
12,EXO5 (UniProt Q9H790),-0.179 (inactive)
13,FYCO1 isoform 4 (UniProt Q9BQS8),0.037 (inactive)
14,GEMIN5 (UniProt Q8TEQ6),0.025 (inactive)
15,EWSR1 (UniProt H7BY36),-0.06 (inactive)
16,DUSP22 isoform 2 (UniProt Q9NRW4),-0.068 (inactive)
17,ECH1 (UniProt Q13011),0.008 (inactive)
18,GEMIN4 (UniProt P57678),-0.015 (inactive)

row,Target,log2 fold change
1,FYN (UniProt P06241),-0.231 (inactive)
2,EMP3 (UniProt P54852),-0.028 (inactive)
3,GAPVD1 (UniProt Q14C86),-0.067 (inactive)
4,EXTL2 (UniProt Q9UBQ6),0.235 (inactive)
5,FBXO30 (UniProt Q8TB52),0.011 (inactive)
6,EHD2 (UniProt Q9NZN4),-0.065 (inactive)
7,FBXO22 (UniProt Q8NEZ5),-0.004 (inactive)
8,FOXJ3 (UniProt Q9UPW0),-0.072 (inactive)
9,EEF1A1P5 (UniProt Q5VTE0),0.011 (inactive)
10,ERAL1 (UniProt O75616),0.033 (inactive)
11,FASTKD5 (UniProt Q7L8L6),-0.056 (inactive)
12,FAM83D (UniProt Q9H4H8),0.023 (inactive)
13,ESYT2 (UniProt H7BXI1),0.018 (inactive)
14,DTYMK (UniProt P23919),0.014 (inactive)
15,FTSJ1 (UniProt Q9UET6),0.013 (inactive)
16,DSN1 (UniProt Q9H410),0.053 (inactive)
17,FTSJ3 (UniProt Q8IY81),-0.051 (inactive)
18,DST (UniProt Q03001),0.042 (inactive)

# Compound: CC1=C2C(=CC=C1)N=C(N(C2=O)C3=CC=CC=C3C)CN4C=NC5=C(N=CN=C54)N
# Experiment: as above
# How it was run: as §1
row,Target,log2 fold change
1,ESPL1 (UniProt Q14674),0.251 (inactive)
2,FCHO1 (UniProt O14526),-0.025 (inactive)
3,GALNT2 (UniProt Q10471),0.021 (inactive)
4,EPN2 (UniProt O95208),-0.02 (inactive)
5,DUS3L (UniProt Q96G46),0.005 (inactive)
6,EIF2B4 (UniProt Q9UI10),-0.005 (inactive)
7,FAM120B (UniProt Q96EK7),-0.004 (inactive)
8,FTL (UniProt P02792),-0.034 (inactive)
9,"EEF1A1, A0A087WVQ9",-0.042 (inactive)
10,GAPVD1 isoform 6 (UniProt Q14C86),0.002 (inactive)
11,ENSA isoform 3 (UniProt O43768),-0.024 (inactive)
12,FYCO1 isoform 4 (UniProt Q9BQS8),0.03 (inactive)
13,GEMIN5 (UniProt Q8TEQ6),0.016 (inactive)
14,EWSR1 (UniProt H7BY36),0.091 (inactive)
15,DUSP22 isoform 2 (UniProt Q9NRW4),0.038 (inactive)
16,ECH1 (UniProt Q13011),-0.006 (inactive)
17,GEMIN4 (UniProt P57678),-0.014 (inactive)

row,Target,log2 fold change
1,FYN (UniProt P06241),-0.052 (inactive)
2,EMP3 (UniProt P54852),-0.038 (inactive)
3,EXTL2 (UniProt Q9UBQ6),-0.059 (inactive)
4,FBXO30 (UniProt Q8TB52),-0.041 (inactive)
5,EHD2 (UniProt Q9NZN4),0.003 (inactive)
6,FBXO22 (UniProt Q8NEZ5),0.03 (inactive)
7,FOXJ3 (UniProt Q9UPW0),0.013 (inactive)
8,EEF1A1P5 (UniProt Q5VTE0),0.004 (inactive)
9,ERAL1 (UniProt O75616),0.007 (inactive)
10,FASTKD5 (UniProt Q7L8L6),-0.024 (inactive)
11,FAM83D (UniProt Q9H4H8),0.035 (inactive)
12,ESYT2 (UniProt H7BXI1),-0.001 (inactive)
13,DTYMK (UniProt P23919),-0.029 (inactive)
14,FTSJ1 (UniProt Q9UET6),-0.025 (inactive)
15,DSN1 (UniProt Q9H410),0.019 (inactive)
16,FTSJ3 (UniProt Q8IY81),-0.007 (inactive)
17,DST (UniProt Q03001),0.111 (inactive)
